The full ranking holds about 33,000 sequences; the median of “E-score (-0.5 to 0.5)” is about -0.04, and the highest 2% start at about 0.36. This is one part of a sample in which the highest values are shown more often than they occur.
Target: T1, Hmlalpha2 (UniProt P0CY09)
T1 sequence: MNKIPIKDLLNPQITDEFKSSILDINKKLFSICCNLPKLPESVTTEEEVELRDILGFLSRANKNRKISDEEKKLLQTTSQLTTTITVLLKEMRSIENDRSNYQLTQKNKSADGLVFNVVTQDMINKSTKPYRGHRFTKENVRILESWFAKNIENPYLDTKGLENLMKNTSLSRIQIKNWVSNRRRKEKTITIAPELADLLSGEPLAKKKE
Assay: PBM E-score (8-mer binding enrichment) (E-score (-0.5 to 0.5)); higher = stronger / more preferred TF binding
Conditions: protein concentration: 200 nM; construct: GST-full length
Outline: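 Using PURExpress in vitro transcription/translation, GST-tagged yeast transcription factors were made in full-length or DNA-binding-domain form. These were applied at about 100-200 nM to double-stranded universal all-10-mer Agilent arrays, and bound protein was detected with fluorescent anti-GST. Scans were normalised with masliner before the Universal PBM Analysis Suite assigned E-scores to ungapped eight-base words pooled with their reverse complements.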

Sequence | PBM E-score
ATACATAA | 0.392
ATACTGGA | 0.0598
CGTATCCA | -0.0445
ACACGGTG | 0.392
AAACGGTG | 0.0442
AGCTTGTG | 0.11
GAAACATA | 0.192
TATTTACA | 0.463
ACTACACA | 0.406
CCTGTGTC | 0.0583
ATACAGAA | 0.199
CTAACACC | 0.153
AGTAAACA | 0.337
GTTGCGAA | 0.0227
ACGTAAAC | 0.295
GGCAGTTA | 0.0486
ATCATGTG | 0.209
AAACACGA | 0.383
AACGTAAA | 0.325
CACGTTAA | 0.376
CTACTACA | 0.304
AGCTCTAT | -0.102
GCAGTGTA | 0.292
GCATGATA | 0.116
ACGTAATC | 0.392

Sequence | PBM E-score
ACAACCAT | 0.278
AATACATG | 0.482
CCGCGTAA | 0.426
TATACAAA | 0.265
AGTAGACG | 0.0433
AACACAGG | 0.247
GAACACAA | 0.319
GCACGTAA | 0.348
GATAAGAC | -0.0897
TCACAACA | 0.324
CCGTTCCG | -0.225
ACCGGTCT | -0.25
CTGTAGTC | -0.0729
CTTGCCTA | -0.112
ATGGTCAC | -0.0853
CCGCCAAA | -0.105
AAAACATG | 0.434
AGTAATCA | 0.199
ATGTAAAC | 0.483
CGTGTAAG | 0.467
TGTATTAA | 0.413
GGGCGTAA | 0.0836
ACCGTGAT | -0.0701
GGTAATAA | 0.178
ACACGCCA | 0.311

Sequence | PBM E-score
ACGTTAAT | 0.304
GCAAAGAC | -0.121
AGGGGAGC | -0.33
AACATATA | 0.286
CTCGCTAC | -0.181
TCATGTCA | 0.359
AATGTTAC | 0.269
GCCCCTCC | -0.277
GGTAAGCA | -0.0728
ACACGTCA | 0.317
GTCGCCAC | -0.316
GGAGGCTA | -0.325
TATTACAA | 0.416
CTCCCATC | -0.242
GGGCCAAA | -0.124
AACACGAC | 0.424
CTACACAC | 0.391
ATTCCTGA | -0.0807
GAATGGTA | 0.232
AACAACCG | 0.156
CCCTTTAG | -0.261
AGGTAAAA | 0.16
CTTACGTA | 0.307
ACTGTGTA | 0.443
CCCGTGTA | 0.451

Sequence | PBM E-score
CAACTACA | 0.316
ACAATTAT | 0.214
CGAAAGAA | -0.0556
AATTACGT | 0.382
AAGAGTAC | 0.0432
AGCGCGCA | 0.0691
TAGGTGGA | -0.0803
CCATGTCA | 0.333
GACGGTGA | -0.192
ACTCTCCC | -0.283
ATATAATA | 0.199
GGCGCGTA | 0.255
CTACATGC | 0.429
CCAACACC | -0.206
ATTGTGTA | 0.42
AAATACTT | 0.208
AACATGCC | 0.388
GCCTTGTA | 0.33
CCATGTTC | 0.275
CCACACAC | 0.0345
GTACGAAC | 0.152
CAAACACA | 0.334
CTGGAAAG | -0.217
AGGTGTTG | -0.053
ATGTAAGC | 0.374

Sequence | PBM E-score
ATGTTACA | 0.401
CATCGACA | -0.0243
CTCTACAA | 0.277
CGAATCGC | -0.169
GTCGTGTA | 0.464
CACATGGC | 0.0319
GCAGTTGA | -0.157
GTTGTATA | 0.38
ACTGCTTG | -0.00682
CAGCCACA | -0.111
GGTGTTAA | 0.361
AATCGGGG | -0.203
ACCGCGAT | -0.0546
AATGTCAA | 0.182
CACCTATC | -0.0688
GATAACAA | 0.324
ACATGCGC | 0.308
GCCGAGCC | -0.127
GCGACCAA | -0.0947
CCCAATGC | -0.198
GCTGTATA | 0.153
GTTTTTAA | 0.279
TACTATAA | 0.171
GGGTGTAC | -0.0223
CCGGGGAG | -0.241

Sequence | PBM E-score
GGCCCGAA | -0.135
ATGTGCTA | 0.0958
ACGATGTG | 0.19
TCTGTTAA | 0.331
CGCTAAAC | 0.0834
GGAAGGTA | -0.132
GAAGCGGC | -0.131
GAAAATTC | -0.0326
GATACATC | 0.169
ACATGGCC | 0.417
TAATTCGA | 0.121
GTTGTGCA | -0.00044
ACGGCCAC | -0.128
ATTACGGG | -0.0184
CAATACAA | 0.256
CGTAATAC | 0.378
TGACCAAA | -0.0837
AGTCGGGG | -0.191
AGAGAATG | -0.0972
GTAAGTAC | 0.234
CTGTTATA | 0.29
CATAATAA | 0.281
ACATGAAG | 0.338
ATAACACA | 0.439
CTGTTTCC | -0.11

Sequence | PBM E-score
ACACGTAC | 0.347
ATTAAGTC | 0.189
CTGCGTTA | 0.226
CAATATAC | 0.131
AGTGTTAC | 0.221
GATATACA | 0.339
ATATTCTA | 0.169
GACACATA | 0.26
ATTAACGC | 0.372
TGTTGTAA | 0.401
CCTACTCG | -0.202
ATACGTAA | 0.379
AATGCAGT | -0.00748
CTGTTACA | 0.281
GGCATGCA | 0.128
GAACAAGA | 0.139
CGACTTTA | 0.134
TCATACAA | 0.0397
CTACACGA | 0.451
CGTGTTAC | 0.41
ACGTAAGA | 0.29
ACTGCCTC | -0.0994
AATTACTA | 0.257
AGCTGTTA | 0.0595
GTTACAAC | 0.258

Sequence | PBM E-score
ACGCGTAT | 0.357
AGGTCGGA | -0.164
TACGTTAA | 0.325
CTTCAAAC | -0.0259
GATGTTAC | 0.304
ATTTACTC | 0.301
AACACGTC | 0.377
GACGTGTA | 0.41
ATCCGTGG | -0.229
GATGAAGC | -0.157
CTGATGTA | 0.233
GACGCGTA | 0.383
ACACTACT | 0.105
AGATATAA | 0.127
ACAATACA | 0.326
GTTGCGTA | 0.378
GGGTGTTA | 0.195
CGAATACA | 0.39
ATCGTGTA | 0.475
CACACACA | 0.228
CGCAATGA | 0.0708
ACGTGTAG | 0.429
ACATAGGG | 0.251
CCAGGCAA | -0.265
ATTCACCA | 0.0468

Sequence | PBM E-score
ATAATACC | 0.0152
GGTGTAAC | 0.288
GCTACACA | 0.323
CACTGTTA | 0.0828
CGCGTGTC | 0.262
AAATCTTC | 0.0872
TCTTTAAA | 0.0801
CTCAACAA | 0.302
AAACATCC | 0.17
GTTATACA | 0.4
AATCTACA | 0.438
GTACACCA | 0.089
CCCTAGAG | -0.232
TAACCGCA | 0.0481
CCACATGA | 0.109
AATAACCT | 0.104
CCCATGGA | -0.1
ACTAGGAG | -0.0601
CAAGGTCA | -0.102
CAACACAA | 0.35
AGTAACAA | 0.288
AGATACAT | 0.388
CGTGTTGA | 0.446
CATTACTA | 0.225
GAAGACAC | 0.0337

Sequence | PBM E-score
GCTTAACA | 0.378
CCGGTGCA | -0.247
AGTGCCAG | -0.0844
ATATAGGA | 0.0657
GACTTACA | 0.274
ATGTAAAG | 0.473
GGGTTCGA | -0.248
AGGAGATG | -0.157
AGTTTACG | 0.278
CACACGAA | 0.233
TAACATTA | 0.331
ACACGTGA | 0.318
AGAGAGCA | -0.234
AGAGCCGA | -0.106
ATACACAA | 0.42
ATGGCATA | -0.0529
CTTGTTAA | 0.414
GATTAAAC | 0.155
GGAAAGTA | -0.136
AAACACGC | 0.426
ACACGCGG | 0.324
CTCGTCAC | -0.0377
AACTCACT | 0.0592
GTGAAGAA | 0.181
ACATGTTC | 0.371

Sequence | PBM E-score
GAATGCTC | -0.225
ATGGTAGC | -0.037
CCTACACA | 0.266
ACATGCTA | 0.379
AGACTCAT | -0.0539
GCCACCGC | -0.33
AAACATCT | 0.202
CATTACGA | 0.214
GTAATAAC | 0.392
GCATGTAA | 0.485
ATGTAGAC | 0.391
AGGTCTGG | -0.101
GTTTAAAC | 0.41
ACATATTG | 0.142
ATTAACAA | 0.415
CTCGTAAG | 0.172
ATGTACAA | 0.433
CACAAACG | 0.241
ATGGTGAA | -0.0612
GAAGCAAA | 0.156
GGAATACA | 0.431
CTGACTCA | -0.179
ATCTTTCA | 0.0227
CATAAACA | 0.384
CCCGACAG | -0.191

Sequence | PBM E-score
CGGTTACG | 0.0305
AACAACAT | 0.385
CGCATAGC | -0.0965
TCCTGCAA | -0.15
AAAACATC | 0.311
CGTGTAGA | 0.482
AACCTCAA | 0.0617
CTGAGGGC | -0.3
CGACACGC | 0.243
TAAGTGGA | 0.0716
CACGGCTC | -0.0568
ACATGGAT | 0.388
CACGCGTC | 0.174
AGAGGCCT | -0.263
ATATCACC | 0.0884
ACTATCTG | -0.156
CCTAGCGC | -0.102
CTTTGTAA | 0.414
GTACACTA | 0.135
AAATACAG | 0.172
AGTATGCG | 0.0952
TGCACGAA | 0.122
AAGTGCCG | 0.00934
GGTGTACA | 0.211
CTCTACAC | 0.368

Sequence | PBM E-score
GTTACAGA | 0.0217
ATTTGCGA | 0.0385
AAGTACAG | 0.0583
TCGCCTCA | -0.118
CGTGTTTA | 0.436
GACACAAA | 0.14
ACGCGCGT | 0.343
CGCGTTAG | 0.3
AACCCTAC | -0.0838
CGGTCAGA | -0.199
GATTCAAC | 0.0589
CTCACACA | 0.114
CACTTACA | 0.281
CTCCTAAG | -0.115
GATGTAGC | -0.0783
GATGTAGA | 0.314
AGGAAGAC | -0.0908
GAATAACC | -0.0464
GTTTACTA | 0.356
TAAGTCGA | -0.0631
CTAACAAG | 0.175
AATTAGAA | 0.0299
ACGTCCCT | 0.163
ACATGAAT | 0.371
GGCAGCCC | -0.418

Sequence | PBM E-score
GTCATGTA | 0.442
GTGACACA | 0.142
ATGTTAGC | 0.342
GGAATAGA | -0.0449
GCTGCAGC | -0.305
AATTACCA | 0.273
AATACGCG | 0.399
ACAAAGGG | -0.0246
ATCGCGGA | -0.302
ACCGACTG | -0.317
TCAGAAGA | -0.267
CCCAATCC | -0.281
GCTTAAGC | 0.187
ACCAACAA | 0.198
ACATGTCT | 0.305
ATCCAGCA | -0.0498
AATGTATC | 0.284
ATACACGG | 0.445
GCCAAACA | -0.107

— the supplement of paper PMC3334620
